Inconclusive results are not listed. The source made the active and inactive calls. Unless noted, calls come from the whole dose curve; as a rule, active = well fitted curve in the direction sought with a large enough effect in the repeat runs; inconclusive = weak or mixed curves; inactive = no such curve, though single readings can be large; an effect the other way counts as inactive or inconclusive.
Assays:
[1] = qHTS assay to identify aromatase inhibitors - cell viability counter screen (AID 743084);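 note: cells stimulated with testosterone during compound exposure; nearly all actives have a fitted effect of over 55% in size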
[2] = biological target: Aryl hydrocarbon receptor (Homo sapiens) (UniProt P35869); test: qHTS assay to identify small molecule that activate the aryl hydrocarbon receptor (AhR) signaling pathway (AID 743085);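 note: HG2L7.5c1 human HepG2 liver cells with stably integrated DRE-driven firefly reporter; series mostly up to about 70 µM; nearly all actives have a fitted effect of over 15% in size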
In short: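 A multiplexed format paired cell viability (CellTiter-Fluor fluorescence) with AhR-dependent luciferase output (ONE-Glo luminescence) in the same wells of HepG2 DRE-luc cells after 24 h compound exposure at 37C.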

[3] = qHTS assay to identify small molecule that activate the aryl hydrocarbon receptor (AhR) signaling pathway - cell viability counter screen (AID 743086);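 note: HepG2 liver cells carrying the AhR DRE luciferase reporter; series mostly up to about 70 µM; nearly all actives have a fitted effect of over 45% in size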
In short: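 Cytotoxicity counter screen: CellTiter-Fluor signal (30 min, 37 C) in 4000 HepG2 cells/well carrying the DRE-luciferase reporter, following 24 h compound exposure at 37 C.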

[4] = biological target: Peroxisome proliferator-activated receptor gamma (Homo sapiens) (UniProt P37231); test: qHTS assay to identify small molecule agonists of the peroxisome proliferator-activated receptor gamma (PPARg) signaling pathway (AID 743094; active = well fitted activation curve with a large enough effect in the signal ratio in the repeat runs, not every such curve was filed as active; the % refers to the signal ratio)
In short: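 Reporter activation was scored by fluorescence of cleaved LiveBLAzer B/G substrate (1 h, room temperature) in PPARg-bla HEK293H cells previously treated 17 h at 37C with DMSO-dissolved compounds.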

[5] = biological target: Peroxisome proliferator-activated receptor gamma (Homo sapiens) (UniProt P37231); test: qHTS assay to identify small molecule antagonists of the peroxisome proliferator-activated receptor gamma (PPARg) signaling pathway (AID 743191; calls by dose curve; note: series mostly up to about 63 µM; nearly all actives have a fitted effect of over 30% in size)
In short: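 Beta-lactamase reporter under UAS control in HEK293H PPARg-bla cells; compound treatment 17 h at 37C. Read-out: fluorescence intensity after 1 h room-temperature incubation with LiveBLAzer B/G FRET substrate.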

[6] = qHTS assay to identify small molecule antagonists of the peroxisome proliferator-activated receptor gamma (PPARg) signaling pathway - cell viability counter screen (AID 743194); note: nearly all actives have a fitted effect of over 55% in size
In short: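 Viability was measured as CellTiter-Glo luminescence in GeneBLAzer PPARg UAS-bla HEK293H cells. These cells had been exposed 17 h at 37 C to compounds together with rosiglitazone at 50 nM final, with the beta-lactamase readout taken in the same wells.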

[7] = qHTS assay for small molecule agonists of the antioxidant response element (ARE) signaling pathway (AID 743202; active = well fitted activation curve with a large enough effect in the signal ratio in the repeat runs, not every such curve was filed as active; the % refers to the signal ratio)
In short: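 Beta-lactamase reporter activity, read as fluorescence intensity, reflects ARE/Nrf2 pathway induction in HepG2 cells after 16 h compound exposure at 37 C; substrate loading was 2 h at room temperature.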

[8] = qHTS assay for small molecule agonists of the antioxidant response element (ARE) signaling pathway - cell viability counter screen (AID 743203; calls by dose curve; note: nearly all actives have a fitted effect of over 55% in size)
In short: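 Viability counter screen: stably transfected ARE-bla HepG2 line, 16 hrs compound exposure at 37C/5% CO2, ATP-based CellTiter-Glo luminescence measured in the reporter wells.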

[9] = qHTS assay for small molecule activators of the heat shock response signaling pathway - cell viability counter screen (AID 743209); note: nearly all actives have a fitted effect of over 50% in size
In short: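 Viability of HSE-bla HeLa cells is measured with CellTiter-Glo in the wells already used for the reporter read. Compound exposure lasts 5 h at 37 C, and luminescence is read after 30 min at room temperature.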

[10] = qHTS assay for small molecule activators of the heat shock response signaling pathway (AID 743210; active = well fitted activation curve with a large enough effect in the signal ratio in the repeat runs, with a control signal flat, not every such curve was filed as active; the % refers to the signal ratio;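 note: HeLa cells with beta-lactamase reporter driven by heat shock elements; series mostly up to about 63 µM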)
In short: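 Fluorescence from a cleaved B/G FRET substrate (2.5 h, room temp) reports HSE-driven beta-lactamase in HeLa cells treated 5 h at 37 C with DMSO-dissolved compounds.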

[11] = qHTS assay to identify small molecule agonists of the peroxisome proliferator-activated receptor delta (PPARd) signaling pathway - cell viability counter screen (AID 743211); note: nearly all actives have a fitted effect of over 55% in size
In short: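 Tox21 library compounds, delivered in DMSO, were incubated 17 h with PPARd-bla HEK293H cells; cytotoxicity was taken from CellTiter-Glo luminescence read 30 min after reagent addition.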

[12] = biological target: Peroxisome proliferator-activated receptor delta (Homo sapiens) (UniProt Q03181); test: qHTS assay to identify small molecule agonists of the peroxisome proliferator-activated receptor delta (PPARd) signaling pathway (AID 743212; calls by dose curve;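 note: HEK293H cells with PPARd UAS beta-lactamase reporter GeneBLAzer system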)
In short: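 Steps: seed PPARd-bla HEK293H cells; incubate 5 h, 37 C, 5% CO2; add compounds in DMSO; incubate, 37 C; add LiveBLAzer B/G FRET substrate; hold 2 h at room temperature; measure fluorescence.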

[13] = qHTS assay to identify small molecule antagonists of the peroxisome proliferator-activated receptor delta (PPARd) signaling pathway - cell viability counter screen (AID 743213); note: nearly all actives have a fitted effect of over 50% in size
In short: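 In this counter screen, HEK293H cells carrying a UAS-beta-lactamase reporter are co-treated with test compounds and 300 nM L165041 (final) for 17 h at 37 C; cell viability is quantified by CellTiter-Glo luminescence.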

[14] = biological target: Peroxisome proliferator-activated receptor delta (Homo sapiens) (UniProt Q03181); test: qHTS assay to identify small molecule antagonists of the peroxisome proliferator-activated receptor delta (PPARd) signaling pathway (AID 743215; active = well fitted inhibition curve with a large enough effect in the signal ratio in the repeat runs, not every such curve was filed as active; the % refers to the signal ratio;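 note: cells stimulated with agonist L165041 at 300 nM final during compound exposure; series mostly up to about 62 µM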)
In short: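 Plated HEK293H PPARd-bla cells rested 5 h at 37 C and 5% CO2. Compound, then agonist L165041 at 300 nM final, was added; 17 h at 37 C followed. Substrate loading, 2 h room temperature, fluorescence measured.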

[15] = biological target: Bile acid receptor (Homo sapiens) (UniProt Q96RI1); test: qHTS assay to identify small molecule antagonists of the farnesoid-X-receptor (FXR) signaling pathway (AID 743217; active = well fitted inhibition curve with a large enough effect in the signal ratio in the repeat runs, not every such curve was filed as active; the % refers to the signal ratio)
In short: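 Screen of the Tox21 10K library in quantitative HTS format using FXR-UAS-bla HEK 293T reporter cells. Agonist chenodeoxycholic acid, 50 uM final, added with compounds; 16 h incubation at 37 °C; beta-lactamase FRET fluorescence measured.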

[16] = qHTS assay to identify small molecule agonists of the farnesoid-X-receptor (FXR) signaling pathway - cell viability counter screen (AID 743218); note: nearly all actives have a fitted effect of over 45% in size
In short: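 Viability of FXR-bla HEK 293T cells is measured by ATP-based CellTiter-Glo luminescence following 16 h compound treatment at 37 C and a prior 2 h room-temperature beta-lactamase substrate step.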

[17] = biological target: Bile acid receptor (Homo sapiens) (UniProt Q96RI1); test: qHTS assay to identify small molecule agonists of the farnesoid-X-receptor (FXR) signaling pathway (AID 743220; active = well fitted activation curve with a large enough effect in the signal ratio in the repeat runs, not every such curve was filed as active; the % refers to the signal ratio)
In short: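 FXR-UAS-bla HEK 293T cells carrying a UAS-driven beta-lactamase reporter were plated for 5 h at 37C/5% CO2, then exposed to DMSO-dissolved Tox21 10K compounds for 16 h at 37C. A LiveBLAzer B/G FRET substrate was loaded for 2 h at room temperature before fluorescence reading.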

[18] = qHTS assay to identify small molecule antagonists of the farnesoid-X-receptor (FXR) signaling pathway - cell viability counter screen (AID 743221; active = well fitted cell-killing curve with a large enough effect in the repeat runs, not every such curve was filed as active; note: nearly all actives have a fitted effect of over 50% in size)
In short: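 Cytotoxicity is taken from ATP luminescence (CellTiter-Glo, 30 min, room temperature) in FXR-bla HEK 293T cells previously incubated 16 h at 37 C with compound and chenodeoxycholic acid at 50 uM final.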

[19] = biological target: Vitamin D3 receptor (Homo sapiens) (UniProt P11473); test: qHTS assay to identify small molecule antagonists of the vitamin D receptor (VDR) signaling pathway (AID 743223; active = well fitted inhibition curve with a large enough effect in the signal ratio in the repeat runs, not every such curve was filed as active; the % refers to the signal ratio)
In short: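 Quantitative HTS in VDR-bla reporter cells stimulated with 1alpha,25-dihydroxyvitamin D3, 3 nM final. Compound exposure 16 h, 37C, 5% CO2. Read-out: beta-lactamase FRET substrate fluorescence, 2 h RT.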

[20] = biological target: Vitamin D3 receptor (Homo sapiens) (UniProt P11473); test: qHTS assay to identify small molecule agonists of the vitamin D receptor (VDR) signaling pathway (AID 743222; calls by dose curve)
In short: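 Fluorescence from cleaved LiveBLAzer B/G FRET substrate served as readout. VDR-bla cells had been treated 16 h at 37C with test compounds in DMSO, following a 4 h settling period, and substrate was loaded for 2 h at RT.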

Measured: Potency

Peroxisome proliferator-activated receptor gamma (Homo sapiens), sequence (P37231 whole entry, looked up): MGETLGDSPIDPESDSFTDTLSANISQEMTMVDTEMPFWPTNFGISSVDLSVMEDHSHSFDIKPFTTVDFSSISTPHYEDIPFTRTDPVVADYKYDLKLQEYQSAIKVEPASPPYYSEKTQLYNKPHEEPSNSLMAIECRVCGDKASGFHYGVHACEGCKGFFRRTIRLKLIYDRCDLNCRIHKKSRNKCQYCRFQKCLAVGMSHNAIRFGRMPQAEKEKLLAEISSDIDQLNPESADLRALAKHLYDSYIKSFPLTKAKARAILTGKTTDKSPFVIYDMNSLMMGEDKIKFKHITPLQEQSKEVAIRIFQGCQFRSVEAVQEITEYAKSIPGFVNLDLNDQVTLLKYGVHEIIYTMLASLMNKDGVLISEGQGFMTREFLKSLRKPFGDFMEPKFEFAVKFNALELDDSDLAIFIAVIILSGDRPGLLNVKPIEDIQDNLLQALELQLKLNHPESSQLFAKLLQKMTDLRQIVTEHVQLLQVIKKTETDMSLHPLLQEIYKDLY
Peroxisome proliferator-activated receptor delta (Homo sapiens), sequence (Q03181 whole entry, looked up): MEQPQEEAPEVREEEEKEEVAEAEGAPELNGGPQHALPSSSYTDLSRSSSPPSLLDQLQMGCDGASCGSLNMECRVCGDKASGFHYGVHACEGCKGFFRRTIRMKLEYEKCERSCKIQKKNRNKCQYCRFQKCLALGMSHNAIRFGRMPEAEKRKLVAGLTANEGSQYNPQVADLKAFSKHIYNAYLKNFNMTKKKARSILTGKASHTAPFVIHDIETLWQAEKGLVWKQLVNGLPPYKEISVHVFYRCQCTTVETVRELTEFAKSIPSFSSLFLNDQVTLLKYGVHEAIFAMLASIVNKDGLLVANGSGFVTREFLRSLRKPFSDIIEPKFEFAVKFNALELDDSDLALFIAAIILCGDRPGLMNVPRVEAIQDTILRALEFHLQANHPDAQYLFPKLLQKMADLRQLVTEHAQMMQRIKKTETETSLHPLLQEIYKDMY
Bile acid receptor (Homo sapiens), sequence (Q96RI1 whole entry, looked up): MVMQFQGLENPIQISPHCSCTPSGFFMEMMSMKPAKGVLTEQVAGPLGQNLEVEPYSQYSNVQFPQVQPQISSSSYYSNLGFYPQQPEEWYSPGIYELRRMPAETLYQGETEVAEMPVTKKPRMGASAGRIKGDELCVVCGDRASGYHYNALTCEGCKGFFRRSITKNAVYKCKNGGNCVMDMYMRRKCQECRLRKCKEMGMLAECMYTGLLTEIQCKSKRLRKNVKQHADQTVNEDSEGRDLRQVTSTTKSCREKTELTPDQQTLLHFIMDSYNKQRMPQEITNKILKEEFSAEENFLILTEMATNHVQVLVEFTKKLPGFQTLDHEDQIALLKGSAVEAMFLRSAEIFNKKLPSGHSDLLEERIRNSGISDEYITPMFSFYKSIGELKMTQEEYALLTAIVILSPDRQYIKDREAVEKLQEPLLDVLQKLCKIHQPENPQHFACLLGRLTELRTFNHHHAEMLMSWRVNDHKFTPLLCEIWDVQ
Aryl hydrocarbon receptor (Homo sapiens), sequence (P35869 whole entry, looked up): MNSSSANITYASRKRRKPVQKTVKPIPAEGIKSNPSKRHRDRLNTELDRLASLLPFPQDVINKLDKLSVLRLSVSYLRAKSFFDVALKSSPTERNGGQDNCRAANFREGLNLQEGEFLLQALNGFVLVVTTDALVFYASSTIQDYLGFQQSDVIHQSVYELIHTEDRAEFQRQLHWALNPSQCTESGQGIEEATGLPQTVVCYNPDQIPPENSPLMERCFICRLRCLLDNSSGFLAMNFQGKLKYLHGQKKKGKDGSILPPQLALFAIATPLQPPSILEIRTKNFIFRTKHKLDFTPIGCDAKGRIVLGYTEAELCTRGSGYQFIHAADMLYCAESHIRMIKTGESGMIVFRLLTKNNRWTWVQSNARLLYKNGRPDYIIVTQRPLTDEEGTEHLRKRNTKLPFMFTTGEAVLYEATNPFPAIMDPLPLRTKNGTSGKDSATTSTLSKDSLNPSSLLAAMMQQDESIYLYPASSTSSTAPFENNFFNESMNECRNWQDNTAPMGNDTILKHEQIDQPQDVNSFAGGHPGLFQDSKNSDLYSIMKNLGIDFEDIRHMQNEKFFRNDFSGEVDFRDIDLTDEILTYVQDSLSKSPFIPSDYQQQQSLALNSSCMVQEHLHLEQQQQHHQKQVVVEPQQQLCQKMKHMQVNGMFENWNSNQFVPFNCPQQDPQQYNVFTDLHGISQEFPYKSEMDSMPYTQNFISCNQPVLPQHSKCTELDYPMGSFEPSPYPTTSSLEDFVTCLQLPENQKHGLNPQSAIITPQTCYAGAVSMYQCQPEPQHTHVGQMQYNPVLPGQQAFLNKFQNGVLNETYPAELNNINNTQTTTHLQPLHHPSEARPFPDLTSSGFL
Vitamin D3 receptor (Homo sapiens), sequence (P11473 whole entry, looked up): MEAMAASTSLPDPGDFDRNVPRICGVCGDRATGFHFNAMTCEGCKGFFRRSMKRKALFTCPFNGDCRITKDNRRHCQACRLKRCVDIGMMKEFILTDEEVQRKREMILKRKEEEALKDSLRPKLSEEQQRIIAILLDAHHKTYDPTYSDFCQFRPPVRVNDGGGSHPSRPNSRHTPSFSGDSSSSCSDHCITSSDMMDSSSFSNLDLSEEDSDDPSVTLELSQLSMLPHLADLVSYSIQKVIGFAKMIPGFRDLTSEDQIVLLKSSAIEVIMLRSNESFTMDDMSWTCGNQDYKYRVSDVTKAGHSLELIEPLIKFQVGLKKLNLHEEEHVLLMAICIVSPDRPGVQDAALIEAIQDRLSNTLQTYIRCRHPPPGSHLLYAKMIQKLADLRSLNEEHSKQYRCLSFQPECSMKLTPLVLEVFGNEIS

O=C1C=CCCC1
inactive: [1] | [2] | [3] | [4] | [5] | [6] | [7] | [8] | [9] | [10] | [11] | [12] | [13] | [14] | [15] | [16] | [17] | [18]

CCN(CCCCOC(=O)c1ccc(OC)c(OC)c1)C(C)Cc1ccc(OC)cc1 (stereo unspecified)
inactive: [1] | [2] | [3] | [4] | [5] | [6] | [7] | [8] | [9] | [10] | [11] | [19]

CC(O)C(C)O (stereo unspecified)
inactive: [1] | [2] | [3] | [4] | [5] | [6] | [7] | [8] | [9] | [10] | [11] | [12] | [14] | [18] | [20] | [19]

CCCOC(C)=O
inactive: [1] | [2] | [3] | [4] | [5] | [6] | [7] | [8] | [9] | [10] | [11] | [12] | [14] | [16] | [18]

CCC(C)CCCC(C)(C)O (stereo unspecified)
inactive: [1] | [2] | [3] | [4] | [5] | [6] | [7] | [8] | [9] | [10] | [11] | [12] | [13] | [14] | [16] | [18] | [20]

CCCC(=O)OCCC(C)C
inactive: [1] | [2] | [3] | [4] | [5] | [6] | [7] | [8] | [9] | [10] | [11] | [12] | [14] | [15] | [16] | [17] | [18] | [20]

CO[C@@H]1COCC[C@@H]1N[C@@H]1CC[C@@](C(=O)N2CCc3ncc(C(F)(F)F)cc3C2)(C(C)C)C1
inactive: [1] | [2] | [3] | [4] | [5] | [6] | [7] | [8] | [9] | [10] | [11] | [12] | [13] | [16] | [18] | [20] | [19]

CC(=O)OCC(=O)[C@@]1(O)CC[C@H]2[C@@H]3CCC4=CC(=O)C=C[C@]4(C)[C@@]3(F)[C@@H](O)C[C@@]21C
inactive: [1] | [2] | [3] | [4] | [5] | [6] | [7] | [8] | [9] | [10] | [11] | [13] | [16]

Source: PubChem BioAssay (Tox21)
